Among all 2,400 compounds or so, about 220 (9.2%) were called active. The list comes from a sample in which actives are over-represented; it also holds similar structures and randomly drawn compounds. Values without a mark were called inactive.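 The calls were made as follows: active = signal change above the mean of dofetilide-free buffer controls plus 3 SD, so a positive margin; inactive = the rest.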

This test can be described thus: thallium signal changes without hERG – cell-based, CHO-K1 parental line, FluxOR thallium flux, counter-screen for hERG block protection project, confirmation (AID 1839).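 Also: compounds applied alone with no dofetilide to cells lacking hERG.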 The note with it: CHO-K1 parental cells, FluxOR thallium flux fluorescence; at 10 µM.
With `CCn1c(O)c(N=NC2=NC(=O)CS2)c2cc(C)ccc21`, the signal change vs control minus 3*SD hit threshold (margin above threshold, higher = more increase) was -27.3%.

On to `COc1ccc(OCC(=O)NNC(=O)C(=O)Nc2cc(OC)ccc2OC)cc1`, for which the signal change vs control minus 3*SD hit threshold (margin above threshold, higher = more increase) was -1.8%.

`CCc1ccc(C(=O)NNC(=O)c2ccc(=O)n(C)n2)cc1`: the signal change vs control minus 3*SD hit threshold (margin above threshold, higher = more increase) was -31%.

For the molecule `COc1ccc(/C=N/NC(=O)c2ccncc2)cc1CN1CCCc2ccccc21`, the signal change vs control minus 3*SD hit threshold (margin above threshold, higher = more increase) was -40.9%.

For the molecule `Cc1ccc(Cc2c[nH]c(=S)s2)cc1`, the signal change vs control minus 3*SD hit threshold (margin above threshold, higher = more increase) is -4.6%.

`Cc1ccc(/C=N/N2C(=O)c3ccccc3NC2c2ccc(C)cc2)cc1` (stereo not given): the signal change vs control minus 3*SD hit threshold (margin above threshold, higher = more increase) was -30%.

`O=c1c2cc(Cl)ccc2[nH]c(=S)n1Cc1cccs1`: the signal change vs control minus 3*SD hit threshold (margin above threshold, higher = more increase) is -21.6%.

Turning to `Cc1cc([N+](=O)[O-])ccc1-c1ccc(C2Nc3ccccc3C(=O)N2O)o1` (stereo not given), the signal change vs control minus 3*SD hit threshold (margin above threshold, higher = more increase) is -18.3%.

Consider `COc1cccc(-c2nnc(Nc3nc4c(F)cccc4s3)o2)c1`, for which the signal change vs control minus 3*SD hit threshold (margin above threshold, higher = more increase) is -7.5%.

With `CN(C)c1ccc(C(CNS(=O)(=O)c2ccc([N+](=O)[O-])cc2)N2CCCC2)cc1` (stereo not given), the signal change vs control minus 3*SD hit threshold (margin above threshold, higher = more increase) was -29%.

Consider `CCCOc1ccc(-c2c(=O)n(O)c3ccccc3[n+]2[O-])cc1`, for which the signal change vs control minus 3*SD hit threshold (margin above threshold, higher = more increase) is 29.7% (active).

`O=C(CN1C(=O)S/C(=C\c2cccs2)C1=O)Nc1ccc(C(=O)O)c(O)c1`: the signal change vs control minus 3*SD hit threshold (margin above threshold, higher = more increase) is -0.8%.

For `CCCN(CCC)C(=S)NC(=O)c1ccc(Cl)cc1Cl`, the signal change vs control minus 3*SD hit threshold (margin above threshold, higher = more increase) was 27% (active).

As for `S=c1nc[nH]c2c1sc1nc(-c3ccccc3)c3c(c12)CCCC3`, the signal change vs control minus 3*SD hit threshold (margin above threshold, higher = more increase) was -5.5%.

Turning to `Cn1c(=S)[nH]c2sc3c(c2c1=O)CCC(C(C)(C)C)C3` (stereo not given), the signal change vs control minus 3*SD hit threshold (margin above threshold, higher = more increase) is 32% (active).

For `CCN(CC)C(=S)NC(=O)c1ccc(F)cc1`, the signal change vs control minus 3*SD hit threshold (margin above threshold, higher = more increase) was -15.9%.

On to `O=C(NC(=S)Nc1ccc(C(F)(F)F)cc1)c1csnn1`, for which the signal change vs control minus 3*SD hit threshold (margin above threshold, higher = more increase) is 48.4% (active).

Regarding `Cc1ccc2nc(NC(=S)NC(=O)c3ccco3)sc2c1`, the signal change vs control minus 3*SD hit threshold (margin above threshold, higher = more increase) is 13.7% (active).

In the case of `CN1C(=O)CSc2ccc(NC(=O)N3CCc4ccccc43)cc21`, the signal change vs control minus 3*SD hit threshold (margin above threshold, higher = more increase) was -32.3%.

As to `CCNC(=O)C/C(C)=N/NC(=O)C(=O)Nc1ccc(CC)cc1`, the signal change vs control minus 3*SD hit threshold (margin above threshold, higher = more increase) is -7.4%.

For the molecule `CCOC(=O)c1sc(NN=C(C(=O)OC)C(=O)OC)c(C(=O)OCC)c1C`, the signal change vs control minus 3*SD hit threshold (margin above threshold, higher = more increase) is -7.4%.

For the molecule `Cc1ccc(/C=N/NC(=O)c2cc(-c3ccncc3)nc3ccccc23)o1`, the signal change vs control minus 3*SD hit threshold (margin above threshold, higher = more increase) was -58.7%.

In the case of `CC(C)CN1C(=O)/C(=C/c2ccco2)NC1=S`, the signal change vs control minus 3*SD hit threshold (margin above threshold, higher = more increase) was -30.9%.

In the case of `COc1cccc(C(=O)NNC(=O)C(=O)Nc2cccc3ccccc23)c1`, the signal change vs control minus 3*SD hit threshold (margin above threshold, higher = more increase) was 11.1% (active).

On to `O=S(=O)(NC(=S)NC1CCCCC1)c1ccc(Br)cc1`, for which the signal change vs control minus 3*SD hit threshold (margin above threshold, higher = more increase) is -9.7%.

As to `COc1ccc(S(=O)(=O)Nc2ccc(O)c3ccccc23)cc1`, the signal change vs control minus 3*SD hit threshold (margin above threshold, higher = more increase) was -41.6%.

Turning to `O=[N+]([O-])c1cc(S(=O)(=O)/N=C(/c2ccccc2)N2CCOCC2)ccc1Cl`, the signal change vs control minus 3*SD hit threshold (margin above threshold, higher = more increase) was -31.7%.

`Cc1[nH]c(=S)sc1Cc1ccc(Cl)c(Cl)c1`: the signal change vs control minus 3*SD hit threshold (margin above threshold, higher = more increase) is -29.6%.

As to `Cc1ccc(C(=O)NC(C)c2ccc(C)c(C)c2)s1` (stereo not given), the signal change vs control minus 3*SD hit threshold (margin above threshold, higher = more increase) is -19%.

In the case of `O=C(c1ccc(CS(=O)c2cccc(Cl)c2)o1)N1CCCCCC1` (stereo not given), the signal change vs control minus 3*SD hit threshold (margin above threshold, higher = more increase) is -32.8%.

As to `CCOc1ccc(NC(=S)NS(=O)(=O)c2cc(Br)ccc2OCC)cc1`, the signal change vs control minus 3*SD hit threshold (margin above threshold, higher = more increase) was -3.6%.

As to `COc1cccc(C(=O)CC(=O)C(=O)Nc2ccc(C)cc2Cl)c1`, the signal change vs control minus 3*SD hit threshold (margin above threshold, higher = more increase) was -9.2%.

Take `O=C(NC(=S)NNC(=O)c1cccs1)c1ccc(Br)o1`: the signal change vs control minus 3*SD hit threshold (margin above threshold, higher = more increase) is -45.9%.

As for `O=C(O)CCCCCNc1nc(=S)[nH]c2ccccc12`, the signal change vs control minus 3*SD hit threshold (margin above threshold, higher = more increase) was -17.7%.

Consider `O=C(Nc1nnc(-c2ccc3c(c2)CCCC3)o1)C1COc2ccccc2O1` (stereo not given), for which the signal change vs control minus 3*SD hit threshold (margin above threshold, higher = more increase) is -35%.

For the molecule `COc1ccc(C(=O)NNC(=O)C(=O)NC2CCCCC2)cc1`, the signal change vs control minus 3*SD hit threshold (margin above threshold, higher = more increase) is -33.5%.

For the molecule `COc1cccc(CCNS(=O)(=O)CCNC(=O)c2cccc(OC)c2)c1`, the signal change vs control minus 3*SD hit threshold (margin above threshold, higher = more increase) was -25.6%.

For the molecule `COc1ccc(OC)c(S(=O)(=O)NCc2cn3cccc(C)c3n2)c1`, the signal change vs control minus 3*SD hit threshold (margin above threshold, higher = more increase) is -37.6%.

For `CCOC(=O)c1sc(NC(=O)c2ccccc2C(=O)O)c(C(=O)OCC)c1C`, the signal change vs control minus 3*SD hit threshold (margin above threshold, higher = more increase) is -19%.

In the case of `Cc1nc(-c2ccccc2)cn(O)c1=O`, the signal change vs control minus 3*SD hit threshold (margin above threshold, higher = more increase) is -14.6%.

Turning to `Cc1ccc(NC(=O)c2c([N+](=O)[O-])c(C(C)(C)C)nn2C)cc1`, the signal change vs control minus 3*SD hit threshold (margin above threshold, higher = more increase) is -22.3%.

On to `Cc1c(-c2ccccc2)sc2nc[nH]c(=S)c12`, for which the signal change vs control minus 3*SD hit threshold (margin above threshold, higher = more increase) was 6.1% (active).

As for `NC(=O)c1cccc(N=Cc2cc(Cl)cc(Cl)c2O)c1`, the signal change vs control minus 3*SD hit threshold (margin above threshold, higher = more increase) was -22.3%.

Regarding `Nc1nnc(SCC(=O)OCc2ccc(F)cc2)s1`, the signal change vs control minus 3*SD hit threshold (margin above threshold, higher = more increase) is -40.4%.

As for `CCSc1nc2c(sc3ccccc32)c(=O)n1C(C)C`, the signal change vs control minus 3*SD hit threshold (margin above threshold, higher = more increase) is -0.8%.

For `CCOC(=O)c1nc(C)n(-c2ccc(Cl)cc2)n1`, the signal change vs control minus 3*SD hit threshold (margin above threshold, higher = more increase) was -24.3%.

Consider `CCCOc1ccc(CN(CCC#N)C(=S)NC(=O)c2ccccc2)cc1`, for which the signal change vs control minus 3*SD hit threshold (margin above threshold, higher = more increase) was -20.4%.

With `CCOc1ccccc1Nc1nc(-c2sc(C)nc2C)cs1`, the signal change vs control minus 3*SD hit threshold (margin above threshold, higher = more increase) was -38.3%.

Take `CCOC(=S)NC(=O)c1sc2ccccc2c1Cl`: the signal change vs control minus 3*SD hit threshold (margin above threshold, higher = more increase) was 3% (active).

For `CCc1nnc(NC(=O)C2CCCCN2S(=O)(=O)c2ccccc2)s1` (stereo not given), the signal change vs control minus 3*SD hit threshold (margin above threshold, higher = more increase) was -23%.
